FadD28 FP inh – inhibitors of Mycobacterium tuberculosis FadD28 bisubstrate binding. FadD28 bisubstrate probe binding, fluorescence polarization. inhibition, % at 12.5 µM. 360,000 compounds, 0.22% hits. AID 588549; in the data active = inhibition above about 8.5%, passing the limit was not always enough; inconclusive = no clear call, values can overlap the other calls
Rv3671c protease – inhibits the M. tuberculosis serine protease Rv3671c; P9WHR9; inhibition, % at 5.96 µM; 320,000 compounds, 0.048% hits; in the data active = inhibition above about 38%;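 note: extracellular domain of Rv3671c used as enzyme; 0% = enzyme with DMSO and 100% = no enzyme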
Target sequence (P9WHR9 whole entry, looked up, the tested form may be a part): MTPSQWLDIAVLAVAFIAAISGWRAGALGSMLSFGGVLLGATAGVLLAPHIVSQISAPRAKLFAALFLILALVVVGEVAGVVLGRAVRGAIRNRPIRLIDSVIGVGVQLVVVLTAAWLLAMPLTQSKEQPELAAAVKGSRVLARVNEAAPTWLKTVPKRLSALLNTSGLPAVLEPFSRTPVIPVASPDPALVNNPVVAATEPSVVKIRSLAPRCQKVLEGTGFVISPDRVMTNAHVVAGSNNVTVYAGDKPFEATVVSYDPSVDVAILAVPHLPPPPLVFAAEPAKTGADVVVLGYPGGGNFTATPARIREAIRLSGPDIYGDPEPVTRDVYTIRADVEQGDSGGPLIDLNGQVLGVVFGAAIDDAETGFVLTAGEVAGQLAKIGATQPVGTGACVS
Yp Topo-I inh – inhibitors of Yersinia pestis topoisomerase I; 360,000 compounds, 0.064% hits; activity, % at 10 µM; Y. pestis Topo-I cleavage product accumulation, plate reader; AID 504884; in the data active = activity above about 50%, passing the limit was not always enough; inconclusive = no clear call, values can overlap the other calls
PfHsp40 yeast – rescue of PfHsp40-mediated yeast toxicity; S. cerevisiae expressing PfHsp40, growth rescue, ATP luminescence; 340,000 compounds, 0.68% hits; AID 504582; growth rescue, % at 12.5 µM; in the data active = growth rescue above about 28%, passing the limit was not always enough; inconclusive = no clear call, values can overlap the other calls;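 note: yeast W303a lacking pdr1 and pdr3 grown in galactose medium; growth measured after three days at 30 °C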
UGM FP inh – inhibitors of M. tuberculosis UDP-galactopyranose mutase | purified UGM, fluorescence polarization probe displacement | P9WIQ1 | 320,000 compounds, 0.06% hits | inhibition, % at 10 µM | AID 504406; in the data active = inhibition above about 10%, passing the limit was not always enough; inconclusive = no clear call, values can overlap the other calls
Mtb bLac sens – beta-lactam sensitization of Mtb H37Rv; M. tuberculosis H37Rv growth with meropenem, percent inhibition; inhibition, % at 25 µM; 330,000 compounds, 0.27% hits; AID 434955; call rule not given here;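 note: growth measured after seven days incubation then overnight dye step; 0% = bacteria only wells and 100% = bacteria with antibiotic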
Active calls of the source: *; ? = inconclusive; . = no result shown. A selection: hits, their analogues and other compounds. The true share with any hit is near 0.98%.

SMILES | FadD28 FP inh | Rv3671c protease | Yp Topo-I inh | PfHsp40 yeast | UGM FP inh | Mtb bLac sens
CCC(=O)N1CCC(C)(C(=O)Nc2nccc3ccccc23)C1 (configuration not stated) | -2 | . | 1 | . | . | .
COc1ccccc1-c1cn[nH]c1-c1ccc(OCc2ccccc2)cc1O | 1 | 1 | 10 | 214* | 2 | 71
COc1ccc2nc(Nc3nc(CSc4nnc(C)s4)cc(=O)[nH]3)nc(C)c2c1 | . | 7 | . | . | 0 | 10
CC(C)(C)c1cc(C=C(C#N)C#N)cc(C(C)(C)C)c1O | 3 | -4 | 1 | 211* | 10 | 10
O=C1/C(=C/c2cccs2)SC(=S)N1NS(=O)(=O)c1ccccc1 | -2 | 2 | 3 | 222* | 1 | 15
Cc1cccc(NC(=S)NC2CCCC2)n1 | 0 | 0 | -2 | 113* | -4 | -1
COc1cc(OC)c(C(=O)Nc2ccc(C(=O)c3ccccc3)cc2)cc1OC | -5 | -8 | 41 | 154* | 0 | 2
O=C(Cc1ccccc1F)Nc1nc(-c2ccc(F)c(F)c2)cs1 | -3 | -36 | -5 | 242* | -1 | 15
CC(C)(C)N=Cc1c(O)ccc2oc3c(c12)CCCC3 | 0 | -1 | 9 | 1 | 3 | 0
CCCCCCCNC(=O)C1(CC2CC(c3cccc(Br)c3)=NO2)CCN(C(=O)C2(C)CC2)CC1 (configuration not stated) | -5 | -10 | 45 | 2 | 3 | 92
O=[N+]([O-])c1ccc(N=Nc2c(Cl)cc(O)cc2Cl)cc1 | 0 | 15 | -14 | 175* | 2 | 99
O=C(NCc1cccnc1)c1c(O)c2cccc3c2n(c1=O)CCC3 | -3 | 4 | 4 | 60* | 0 | 2
CNC(=O)c1sc(-c2ccccc2)nc1C | -3 | 3 | 0 | 93* | -3 | -8
O=C(NCc1cccc(C(F)(F)F)c1)c1cccc2c1C(=O)c1ccc(N3CCC(Cc4ccccc4)CC3)cc1S2(=O)=O | -2 | -24 | 0 | 0 | 9 | 4
COc1cc(-c2cnc3c(NC(C)=O)cc(-c4ccccc4CN(C)C)cn23)cc(OC)c1OC | 0 | . | 7 | . | . | .
CCN(CC)C(=O)C1(P(=O)(c2ccccc2)c2ccccc2)CCC1 | -1 | 0 | -2 | . | -2 | 3
CCN(CC)S(=O)(=O)c1cc(C(=O)OCC(=O)Nc2cccc(Br)c2)ccc1F | 56* | -59 | 8 | 3 | 2 | 10
COc1ccccc1CNC(=O)c1ccc2nc(C)c(N(C)Cc3ccc(NC(C)=O)cc3)n2c1 | -1 | . | 24 | . | . | .
CCc1nc2c(OCc3ccc(C#N)cc3)cccn2c1N(C)C(=O)c1ccc(C)cc1 | -2 | . | 24 | . | . | .
COc1cc(C(=O)N2CCCCC2c2cc(C(=O)Nc3ccccc3)no2)cc(OC)c1C (configuration not stated) | -1 | . | 21 | . | . | .
CCCn1c(SCC(=O)N(C)C2CCCCC2)n[nH]c1=O | -2 | . | 2 | . | . | .
CCn1c(C)cc(/C=C2/NC(=O)N(CC(=O)Nc3cccc(C)c3)C2=O)c1C | 0 | 9 | -5 | -1 | 2 | 4
Cc1ccc(NC(=O)COC(=O)CCC2CCCC2)c(Br)c1 | 1 | -5 | 70* | 0 | 1 | 10
CCc1cccc(NC(=O)COC(=O)C2COc3ccccc3O2)c1 (configuration not stated) | 3 | . | 3 | . | . | .
O=C(N/N=C/c1cc(Cl)ccc1O)c1ccccc1Br | -5 | -1 | -7 | 108* | 0 | 3
SMILES | FadD28 FP inh | Rv3671c protease | Yp Topo-I inh | PfHsp40 yeast | UGM FP inh | Mtb bLac sens
O=[N+]([O-])c1cc(Cl)cc(/C=N/n2cnnc2)c1O | -1 | -2 | 24 | -1 | 2 | -15
CN(C)c1cccc(C(=O)NNC(=O)CN2C(=O)C3CC=CCC3C2=O)c1 (configuration not stated) | 0 | 0 | 2 | 2 | 4 | -3
CCOC(=O)/C=C/C(=O)Nc1cccc([N+](=O)[O-])c1 | -4 | -6 | -4 | 189* | -3 | 6
CCNc1ccc(C(=O)OCC)cc1NC(=O)c1cc(S(=O)(=O)N2CCOCC2)ccc1C | -2 | -6 | 6 | 113* | 2 | 1
O=C(NC(=S)N(CCc1ccccc1)CCc1ccccc1)c1ccco1 | -1 | 3 | 10 | 187* | . | 58
COC(=O)[C@H](Cc1ccccc1)NC(=O)N1Cc2ccccc2C[C@H]1C(=O)OC | 0 | 6 | -2 | -1 | -1 | -5
Cn1cnc([N+](=O)[O-])c1S(=O)(=O)Oc1ccc(Cl)cc1 | -1 | . | 6 | 233* | . | .
O=C(CSc1cccc[n+]1[O-])Nc1ccccc1Oc1ccccc1 | -3 | -2 | -12 | 90* | 0 | 100
CC1(c2nc3ccccc3cc2C#N)OCCO1 | -2 | . | 8 | . | . | .
CC1=NN(c2nc(-c3ccccc3)cs2)C(=O)C1 | 16* | 6 | -15 | 1 | 2 | 6
O=C1C(Nc2ccccc2)=C/C(=N/S(=O)(=O)c2cccs2)c2ccccc21 | 4 | -188 | -1 | 266* | 1 | 98
S=C(NCCCn1ccnc1)Nc1cccc(Cl)c1 | -2 | -7 | 5 | 35* | 1 | -11
C/C(=N/NC(=O)c1cc2ccccc2cc1O)C1C(=O)c2ccccc2C1=O | 37* | 23 | 4 | 0 | 1 | 1
CCNC(=S)N=Nc1c(O)[nH]c2ccc([N+](=O)[O-])cc12 | -1 | 9 | -7 | 0 | 2 | -5
COC(=O)c1ccc(Cn2c(C)c(C(=O)NCc3cccc([N+](=O)[O-])c3)sc2=O)o1 | -3 | . | -5 | . | . | .
CC(C)c1ccc(C(=O)CN2C(=O)NC3(CCc4ccccc43)C2=O)cc1 (configuration not stated) | 2 | -12 | 22 | 4 | 4 | -2
O=C(CC1CCCC1)N1CCN(S(=O)(=O)c2cccc(Br)c2)CC1 | -2 | . | 3 | . | . | .
Cc1c(Cl)cccc1NC(=S)N(Cc1cccnc1)Cc1ccccc1Cl | -3 | -11 | 12 | 35* | 2 | 5
N#CC1=C(N)N(c2ccccc2)C(c2ccco2)C1(C#N)C#N (configuration not stated) | 15* | 6 | -7 | -1 | 1 | 23
COc1ccc(C2/C=C\CN(C(=O)Nc3ccccc3)CC(=O)N2Cc2ccc(F)cc2)cc1 (configuration not stated) | 0 | 0 | 19 | -1 | 0 | -7
COc1cc([N+](=O)[O-])cc(/C=N/NC(=O)C(O)(c2ccccc2)c2ccccc2)c1O | -1 | 14 | -1 | 30* | 2 | 2
CC(c1ccc2c(c1)OCO2)n1c(=S)[nH]c2ccccc2c1=O (configuration not stated) | -28 | 1 | 0 | 75* | 1 | 4
Cc1ccccc1Nc1ncc(C#N)c(N)n1 | 0 | -4 | 5 | . | 0 | -4
CCCCCCCCCCOC(=O)Cn1c(COc2ccccc2C)[n+](C)c2ccccc21 | -27 | -5 | 2 | 9 | 2 | 81

High-throughput results (PubChem BioAssay)
